# Several values for one entry are separate records, joined by “and”; a condition that tells them apart may be missing. Equal values may be shown once. About 79,000 compounds went through this panel and 15% of them were active in at least one assay; those are over-represented in the sample as a whole. Some structures have more than one record in an assay (separate samples or runs), and their calls can disagree. Activity calls are given as the source filed them. Rule as the data show it: active = growth inhibition above about 70%; inactive = the rest.
# Legend:
# [1] = NCI Yeast Anticancer Drug Screen. Data for the wt1 strain (AID 149);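 also: 0% = growth of vehicle-treated wt1 cultures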; settings: S. cerevisiae wt1 strain (SPY 50644) growth inhibition, stronger effect = higher value
# Summary of the method: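 Each compound is tested on wt1 yeast and the loss of growth versus vehicle gives the inhibition value.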
# [2] = NCI Yeast Anticancer Drug Screen. Data for the rad50EPP+ strain (AID 151);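 also: 0% = growth of vehicle-treated control cultures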; settings: S. cerevisiae rad50 mutant strain, stronger effect = higher value
# Summary of the method: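 Vehicle-normalised growth inhibition; rad50EPP+ yeast strain, altered in DNA damage repair, compound-treated.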
# [3] = NCI Yeast Anticancer Drug Screen. Data for the mgt1 strain (AID 153); settings: S. cerevisiae mgt1 mutant growth inhibition, stronger effect = higher value
# Summary of the method: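 Vehicle-normalized growth inhibition is determined in mgt1 yeast, a strain selected for a defined alteration in DNA repair or cell cycle control.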
# [4] = NCI Yeast Anticancer Drug Screen. Data for the rad50 strain (AID 155);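 also: 0% = growth of vehicle-only cultures of the same strain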; settings: S. cerevisiae rad50 strain growth inhibition, stronger effect = higher value
# Summary of the method: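 Vehicle-treated cultures provide the reference for the growth inhibition reported for compound-exposed, repair-deficient yeast.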
# [5] = NCI Yeast Anticancer Drug Screen. Data for the mec2-1 strain (AID 157); settings: S. cerevisiae mec2-1 strain, stronger effect = higher value
# Summary of the method: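 Mutant yeast (mec2-1) grown with compound; growth inhibition relative to vehicle control reported.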
# [6] = NCI Yeast Anticancer Drug Screen. Data for the rad14 strain (AID 159);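 also: 0% = growth of vehicle-treated control cultures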; settings: S. cerevisiae rad14 strain growth inhibition, stronger effect = higher value
# Summary of the method: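 Inhibition of growth is reported for a repair-deficient yeast mutant following compound treatment, calculated relative to cultures that received vehicle.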
# [7] = NCI Yeast Anticancer Drug Screen. Data for the sgs1 mgt1 strain (AID 161);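 also: 0% = growth of cultures given vehicle only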; settings: S. cerevisiae sgs1 mgt1 strain, stronger effect = higher value
# Summary of the method: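 This yeast growth screen uses a strain with defined DNA-repair lesions; compound-treated growth is compared with vehicle-treated growth.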
# [8] = NCI Yeast Anticancer Drug Screen. Data for the CLN2oe strain (AID 163);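 also: 0% = growth of vehicle-only control cultures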; settings: S. cerevisiae CLN2oe strain, stronger effect = higher value
# Summary of the method: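 Compounds are applied to yeast harbouring a defined cell-cycle control change; reduced growth compared with vehicle-treated controls gives the value.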
# [9] = NCI Yeast Anticancer Drug Screen. Data for the cln2 rad14 strain (AID 165);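 also: 0% = growth equal to vehicle treated cultures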; settings: S. cerevisiae cln2 rad14 strain, stronger effect = higher value
# Summary of the method: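 Readout is yeast growth inhibition versus vehicle-treated controls, using a strain with cln2 and rad14 alterations exposed to compound.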
# [10] = NCI Yeast Anticancer Drug Screen. Data for the bub3 strain (AID 167); settings: S. cerevisiae bub3 mutant strain, stronger effect = higher value
# Summary of the method: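 Mutant yeast screening strain plus compound; vehicle-treated cultures serve as the 0% inhibition reference.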
# [11] = NCI Yeast Anticancer Drug Screen. Data for the wt2 strain (AID 169); settings: S. cerevisiae wt2 strain growth inhibition, stronger effect = higher value
# Summary of the method: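 Against vehicle-treated controls, the growth of yeast exposed to each compound was compared, and the inhibition was recorded.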
# [12] = NCI Yeast Anticancer Drug Screen. Data for the mlh1 strain (AID 171);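 also: 0% = growth of vehicle-treated control cultures of the same strain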; settings: S. cerevisiae mlh1 strain growth inhibition, stronger effect = higher value
# Summary of the method: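 Measured: yeast growth. Reference: vehicle-treated controls. Organism: strain with a defined alteration affecting DNA damage repair or cell cycle control, treated with compound.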
# [13] = NCI Yeast Anticancer Drug Screen. Data for the sgs1 strain (AID 173);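 also: 0% = growth of vehicle-only control cultures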; settings: S. cerevisiae sgs1 mutant, stronger effect = higher value
# Summary of the method: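 Each compound was added to cultures of the altered yeast strain. Growth was recorded, and inhibition was derived by comparison with vehicle controls.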
# [14] = NCI Yeast Anticancer Drug Screen. Data for the rad18 strain (AID 177); settings: S. cerevisiae rad18 mutant growth inhibition, stronger effect = higher value
# Summary of the method: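 Vehicle-treated cultures served as the baseline for scoring compound-induced growth inhibition in DNA-repair-mutant yeast.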
# [15] = NCI Yeast Anticancer Drug Screen. Data for the mlh1 rad18 strain (AID 175); settings: S. cerevisiae mlh1 rad18 strain growth inhibition, stronger effect = higher value
# Summary of the method: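 Genetically defined yeast (DNA repair-deficient) exposed to compounds; growth inhibition determined relative to vehicle.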
# [16] = at 5.0 µM (retest, dose inferred, filed as 0.5)
# [17] = at 50.0 µM (retest, dose inferred, filed as 5.0)
smiles,measurement,setting,value
Cc1nc2ccc(Br)cc2c(=O)n1-c1ccc(NC2OCC(O)C(O)C2O)cc1 (stereo not drawn),growth inhibition,[1]; at 1.2 µM,3% (inactive)
same,growth inhibition,[1]; at 3.7 µM,9% (inactive)
same,growth inhibition,[1]; at 11.0 µM,12% (inactive)
same,growth inhibition,[1]; at 33.0 µM,32% (inactive)
same,growth inhibition,[1]; at 100.0 µM,70% (active)
same,growth inhibition,[2]; at 1.2 µM,1% (inactive)
same,growth inhibition,[2]; at 3.7 µM,-1% (inactive)
same,growth inhibition,[2]; at 11.0 µM,-1% (inactive)
same,growth inhibition,[2]; at 33.0 µM,5% (inactive)
same,growth inhibition,[2]; at 100.0 µM,13% (inactive)
same,growth inhibition,[3]; at 1.2 µM,6% (inactive)
same,growth inhibition,[3]; at 3.7 µM,9% (inactive)
same,growth inhibition,[3]; at 11.0 µM,24% (inactive)
same,growth inhibition,[3]; at 33.0 µM,41% (inactive)
same,growth inhibition,[3]; at 100.0 µM,81% (active)
same,growth inhibition,[4]; at 1.2 µM,-3% (inactive)
same,growth inhibition,[4]; at 3.7 µM,17% (inactive)
same,growth inhibition,[4]; [16],11% (inactive)
same,growth inhibition,[4]; at 11.0 µM,14% (inactive)
same,growth inhibition,[4]; at 33.0 µM,53% (inactive)
same,growth inhibition,[4]; [17],0% (inactive)
same,growth inhibition,[4]; at 50.0 µM,62.1% (inactive) and 46.9% (inactive)
same,growth inhibition,[4]; at 100.0 µM,86% (active)
same,growth inhibition,[5]; at 1.2 µM,12% (inactive)
same,growth inhibition,[5]; at 3.7 µM,14% (inactive)
same,growth inhibition,[5]; [16],1% (inactive)
same,growth inhibition,[5]; at 11.0 µM,23% (inactive)
same,growth inhibition,[5]; at 33.0 µM,54% (inactive)
same,growth inhibition,[5]; [17],45% (inactive)
same,growth inhibition,[5]; at 50.0 µM,38.2% (inactive) and 56.2% (inactive)
same,growth inhibition,[5]; at 100.0 µM,90% (active)
same,growth inhibition,[6]; at 1.2 µM,4% (inactive)
same,growth inhibition,[6]; at 3.7 µM,5% (inactive)
same,growth inhibition,[6]; at 11.0 µM,14% (inactive)
same,growth inhibition,[6]; at 33.0 µM,32% (inactive)
same,growth inhibition,[6]; at 100.0 µM,79% (active)
same,growth inhibition,[7]; [16],-3% (inactive)
same,growth inhibition,[7]; [17],34% (inactive)
same,growth inhibition,[7]; at 50.0 µM,64% (inactive) and 0.15% (inactive)
same,growth inhibition,[8]; at 1.2 µM,5% (inactive)
same,growth inhibition,[8]; at 3.7 µM,11% (inactive)
same,growth inhibition,[8]; at 11.0 µM,14% (inactive)
same,growth inhibition,[8]; at 33.0 µM,39% (inactive)
same,growth inhibition,[8]; at 100.0 µM,48% (inactive)
same,growth inhibition,[9]; [16],-3% (inactive)
same,growth inhibition,[9]; [17],53% (inactive)
same,growth inhibition,[9]; at 50.0 µM,-15.2% (inactive) and 12.8% (inactive)
same,growth inhibition,[10]; at 1.2 µM,4% (inactive)
same,growth inhibition,[10]; at 3.7 µM,8% (inactive)
same,growth inhibition,[10]; [16],7% (inactive)
same,growth inhibition,[10]; at 11.0 µM,17% (inactive)
same,growth inhibition,[10]; at 33.0 µM,49% (inactive)
same,growth inhibition,[10]; [17],60% (inactive)
same,growth inhibition,[10]; at 50.0 µM,73.2% (active) and -5.1% (inactive)
same,growth inhibition,[10]; at 100.0 µM,90% (active)
same,growth inhibition,[11]; at 1.2 µM,1% (inactive)
same,growth inhibition,[11]; at 3.7 µM,4% (inactive)
same,growth inhibition,[11]; at 11.0 µM,14% (inactive)
same,growth inhibition,[11]; at 33.0 µM,43% (inactive)
same,growth inhibition,[11]; at 100.0 µM,86% (active)
same,growth inhibition,[12]; at 1.2 µM,9% (inactive)
same,growth inhibition,[12]; at 3.7 µM,9% (inactive)
same,growth inhibition,[12]; at 11.0 µM,19% (inactive)
same,growth inhibition,[12]; at 33.0 µM,52% (inactive)
same,growth inhibition,[12]; at 100.0 µM,90% (active)
same,growth inhibition,[13]; at 1.2 µM,6% (inactive)
same,growth inhibition,[13]; at 3.7 µM,12% (inactive)
same,growth inhibition,[13]; at 11.0 µM,25% (inactive)
same,growth inhibition,[13]; at 33.0 µM,61% (inactive)
same,growth inhibition,[13]; at 100.0 µM,89% (active)
same,growth inhibition,[14]; at 1.2 µM,4% (inactive)
same,growth inhibition,[14]; at 3.7 µM,6% (inactive)
same,growth inhibition,[14]; at 11.0 µM,18% (inactive)
same,growth inhibition,[14]; at 33.0 µM,55% (inactive)
same,growth inhibition,[14]; at 100.0 µM,91% (active)
CN(Cc1cccc2ccccc12)Cc1cccc2ccccc12,growth inhibition,[1]; at 1.2 µM,1% (inactive)
same,growth inhibition,[1]; at 3.7 µM,1% (inactive)
same,growth inhibition,[1]; at 11.0 µM,-1% (inactive)
same,growth inhibition,[1]; at 33.0 µM,-2% (inactive)
same,growth inhibition,[1]; at 100.0 µM,-1% (inactive)
same,growth inhibition,[2]; at 1.2 µM,-1% (inactive)
same,growth inhibition,[2]; at 3.7 µM,5% (inactive)
same,growth inhibition,[2]; at 11.0 µM,24% (inactive)
same,growth inhibition,[2]; at 33.0 µM,34% (inactive)
same,growth inhibition,[2]; at 100.0 µM,36% (inactive)
same,growth inhibition,[3]; at 1.2 µM,-2% (inactive)
same,growth inhibition,[3]; at 3.7 µM,-3% (inactive)
same,growth inhibition,[3]; at 11.0 µM,-7% (inactive)
same,growth inhibition,[3]; at 33.0 µM,-2% (inactive)
same,growth inhibition,[3]; at 100.0 µM,3% (inactive)
same,growth inhibition,[4]; at 1.2 µM,0% (inactive)
same,growth inhibition,[4]; at 3.7 µM,-3% (inactive)
same,growth inhibition,[4]; [16],1% (inactive)
same,growth inhibition,[4]; at 11.0 µM,7% (inactive)
same,growth inhibition,[4]; at 33.0 µM,6% (inactive)
same,growth inhibition,[4]; [17],76% (active)
same,growth inhibition,[4]; at 50.0 µM,60.5% (inactive)
same,growth inhibition,[4]; at 100.0 µM,9% (inactive)
same,growth inhibition,[5]; at 1.2 µM,-2% (inactive)
same,growth inhibition,[5]; at 3.7 µM,-2% (inactive)
same,growth inhibition,[5]; [16],15% (inactive)
same,growth inhibition,[5]; at 11.0 µM,-3% (inactive)
same,growth inhibition,[5]; at 33.0 µM,1% (inactive)
same,growth inhibition,[5]; [17],26% (inactive)
same,growth inhibition,[5]; at 50.0 µM,16.7% (inactive)
same,growth inhibition,[5]; at 100.0 µM,11% (inactive)
same,growth inhibition,[6]; at 1.2 µM,0% (inactive)
same,growth inhibition,[6]; at 3.7 µM,2% (inactive)
same,growth inhibition,[6]; at 11.0 µM,0% (inactive)
same,growth inhibition,[6]; at 33.0 µM,13% (inactive)
same,growth inhibition,[6]; at 100.0 µM,30% (inactive)
same,growth inhibition,[7]; [16],2% (inactive)
same,growth inhibition,[7]; [17],51% (inactive)
same,growth inhibition,[7]; at 50.0 µM,59.7% (inactive)
same,growth inhibition,[8]; at 1.2 µM,-3% (inactive)
same,growth inhibition,[8]; at 3.7 µM,-6% (inactive)
same,growth inhibition,[8]; at 11.0 µM,-18% (inactive)
same,growth inhibition,[8]; at 33.0 µM,-15% (inactive)
same,growth inhibition,[8]; at 100.0 µM,-17% (inactive)
same,growth inhibition,[9]; [16],-17% (inactive)
same,growth inhibition,[9]; [17],10% (inactive)
same,growth inhibition,[9]; at 50.0 µM,33.2% (inactive)
same,growth inhibition,[10]; at 1.2 µM,-2% (inactive)
same,growth inhibition,[10]; at 3.7 µM,1% (inactive)
same,growth inhibition,[10]; [16],-12% (inactive)
same,growth inhibition,[10]; at 11.0 µM,-25% (inactive)
same,growth inhibition,[10]; at 33.0 µM,6% (inactive)
same,growth inhibition,[10]; [17],87% (active)
same,growth inhibition,[10]; at 50.0 µM,73.7% (active)
same,growth inhibition,[10]; at 100.0 µM,2% (inactive)
same,growth inhibition,[11]; at 1.2 µM,-2% (inactive)
same,growth inhibition,[11]; at 3.7 µM,0% (inactive)
same,growth inhibition,[11]; at 11.0 µM,-4% (inactive)
same,growth inhibition,[11]; at 33.0 µM,3% (inactive)
same,growth inhibition,[11]; at 100.0 µM,9% (inactive)
same,growth inhibition,[12]; at 1.2 µM,4% (inactive)
same,growth inhibition,[12]; at 3.7 µM,2% (inactive)
same,growth inhibition,[12]; at 11.0 µM,-2% (inactive)
same,growth inhibition,[12]; at 33.0 µM,-10% (inactive)
same,growth inhibition,[12]; at 100.0 µM,13% (inactive)
same,growth inhibition,[13]; at 1.2 µM,2% (inactive)
same,growth inhibition,[13]; at 3.7 µM,2% (inactive)
same,growth inhibition,[13]; at 11.0 µM,2% (inactive)
same,growth inhibition,[13]; at 33.0 µM,19% (inactive)
same,growth inhibition,[13]; at 100.0 µM,24% (inactive)
same,growth inhibition,[15]; [16],-10% (inactive)
same,growth inhibition,[15]; [17],41% (inactive)
same,growth inhibition,[15]; at 50.0 µM,57.8% (inactive)
same,growth inhibition,[14]; at 1.2 µM,9% (inactive)
same,growth inhibition,[14]; at 3.7 µM,6% (inactive)
same,growth inhibition,[14]; at 11.0 µM,-20% (inactive)
same,growth inhibition,[14]; at 33.0 µM,11% (inactive)
same,growth inhibition,[14]; at 100.0 µM,6% (inactive)
